Reference: PubChem BioAssay AID624300 (Southern Research Specialized Biocontainment Screening …, 2012)
Out of some 2,400 compounds screened, about 360 (15%) were called active.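 How the source made its calls: active means viability falls under 70% at one or more tested concentrations, taken as toxicity; inactive means viability stays over 70% at every dose.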 Only a sample is shown. Measured potencies and affinities stand elsewhere.

experiment: viability loss in HeLa cells – cytotoxicity control for MgcRacGAP inhibitor project, dose response (AID 624300); conditions: CellTiter-Glo luminescence, 24 h; series mostly up to 100 µM; viability: at the top concentration;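 further: 100% = median of untreated control wells on the same plate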

SMILES	viability
CC1CCCCN1CC(=O)Nc1ccc(N2CCCCCC2)cc1 (configuration not stated)	105% (inactive)
CC(=O)N1CCN(c2ccc(NCc3cccs3)cc2)CC1	104% (inactive)
Oc1ccc(/C=N/NC(=S)N2CCOCC2)cc1	107% (inactive)
Cc1c(NC(=S)N/N=C/c2ccc(O)cc2)c(=O)n(-c2ccccc2)n1C	90.6% (inactive)
COc1cc(CN2CCN(C(=O)CC(C)C)CC2)cc(OC)c1O	91.8% (inactive)
O=C(/C=C\c1ccco1)c1ccc(NC(=O)c2ccco2)cc1	101% (inactive)
O=C(O)CCCNC(=O)/C=C/c1ccco1	103% (inactive)
O=C(O)CCCN1C(=O)/C(=C\c2ccco2)SC1=S	94% (inactive)
CCCN1C(=O)S/C(=C/c2ccc(N3CCOCC3)o2)C1=O	85% (inactive)
CCn1c(=S)[nH]c2c(=O)n(C)c(=O)n(C)c21	90.8% (inactive)
COc1cc(/C=N/NC(=O)CCN2CCN(C(c3ccccc3)c3ccccc3)CC2)ccc1O	106% (inactive)
COc1ccc2cc(OCC(=O)NNC(=O)Nc3ccc(C(C)=O)cc3)ccc2c1	106% (inactive)
COc1cc(/C=N/NC(=O)C(=O)Nc2ccccn2)ccc1O	105% (inactive)
O=[N+]([O-])c1cc(Br)c(O)c(C=Nc2ccc(N3CCOCC3)cc2)c1	95.3% (inactive)
CN(C)c1ccc(NS(=O)(=O)c2cc(Cl)ccc2Cl)cc1	104% (inactive)
CCOC(=O)N1CCC(N2CCN(S(=O)(=O)c3ccc4ccccc4c3)CC2)CC1	97.3% (inactive)
Nc1ccc2c(c1)Cc1cc(N)c(Br)cc1-2	99.7% (inactive)
COc1cc(-c2cc(-c3ccc(F)cc3)nc(N)c2C#N)ccc1O	105% (inactive)
COc1cc(-c2cc(C(=O)O)c3c(OC)c(OC)c(OC)cc3n2)ccc1O	104% (inactive)
O=C1CC(c2ccccc2)CC(O)=C1C=Nc1ccc(O)cc1 (configuration not stated)	105% (inactive)
S=c1[nH]nc2sc3ccccc3n12	90.2% (inactive)
Oc1ccc(N2CCN(c3ccnc4cc(Cl)ccc34)CC2)cc1	82.4% (inactive)

SMILES	viability
O=C(O)c1c2c(nc3ccccc13)/C(=C/c1ccc(O)cc1)CCC2	89.2% (inactive)
COc1cc(/C=N/NC(=O)CNC(=O)c2ccc3c(c2)OCCO3)ccc1O	112% (inactive)
COc1cc(/C=N/NC(=O)CCn2nnc3ccccc32)ccc1O	105% (inactive)
COc1ccc(NS(=O)(=O)c2cccc(C(=O)NN=Cc3ccc(O)c(OC)c3)c2)cc1	98.1% (inactive)
COc1cc(/C=N/NC(=O)c2cccc([N+](=O)[O-])c2)ccc1O	96.9% (inactive)
COc1cc(/C=N/NC(=O)c2ccccc2)ccc1O	82.1% (inactive)
COc1cc(/C=N/NC(=O)CN(Cc2ccco2)S(=O)(=O)c2ccccc2)ccc1O	88.9% (inactive)
COc1cc(/C=N/NC(=S)Nc2cccc(C(=O)O)c2)ccc1O	102% (inactive)
COc1cc(/C=N/NC(=O)CCc2ccccc2)ccc1O	97.8% (inactive)
COc1cc(CN2CCC(C(=O)N3CCN(c4ccccc4F)CC3)CC2)ccc1O	96.1% (inactive)
COc1cc(/C=C/C(=O)OCC(=O)Nc2c(C)n(C)n(-c3ccccc3)c2=O)ccc1O	100% (inactive)
Oc1ccc(Cl)cc1N=Cc1sc2ccccc2c1Cl	96.4% (inactive)
COCc1cc(C)nc(OCC(=O)N/N=C/c2ccc(O)cc2)c1C#N	93.9% (inactive)
O=C(Cc1cccs1)N/N=C\c1ccc(O)cc1	101% (inactive)
COCCNC(=O)COc1ccc(Nc2ccccc2)cc1	97.8% (inactive)
COc1ccc(N2CCN(c3ncccc3C#N)CC2)cc1	101% (inactive)
COc1cc(/C=C/C(=O)OCC(=O)NNC(=O)c2cc(Cl)ccc2OC)ccc1O	98.7% (inactive)
C=CCN1C(=O)CSC1=Nc1ccc(O)cc1	114% (inactive)
COc1ccc(N2CCN(CC(=O)N3c4ccccc4CC3C)CC2)cc1 (configuration not stated)	94.6% (inactive)
Cc1[nH]c2ccccc2c1N=Nc1c(C)n(C)n(-c2ccccc2)c1=O	91.2% (inactive)
COc1ccc(NC(=O)c2ccc(NC(=O)CN3CCN(c4ccc(O)cc4)CC3)cc2)cc1	97.1% (inactive)
COc1ccc(NC2CCCN(C(=O)CCc3ccccc3F)C2)cc1 (configuration not stated)	102% (inactive)

SMILES	viability
COC(=O)CCNCCSc1nnc(-c2ccco2)n1Cc1ccccc1	100% (inactive)
CCOC(=O)c1sc(/N=C/c2ccc(O)cc2O)cc1C	99% (inactive)
COc1cc(/C=N/NC(=O)c2ccc(=O)[nH]n2)ccc1O	110% (inactive)
COc1cc(/C=N/NC(=O)c2nc(-c3ccccc3)n(-c3ccccc3)n2)ccc1O	99.1% (inactive)
COc1cccc(-c2ncc3ccccn23)c1	80.1% (inactive)
COc1ccc(-c2ncc3ccccn23)cc1OC	91.5% (inactive)
CS(=O)(=O)C1=NSC2=NC(=O)/C(=C\c3ccc(OC(=O)c4ccco4)c(Br)c3)C(=N)N21	103% (inactive)
CC(=O)Nc1ccc(S(=O)(=O)Nc2nc3ccccc3nc2Nc2ccc(C(=O)O)c(O)c2)cc1	104% (inactive)
C[C@@H]1O[C@@H](OC[C@H]2O[C@@H](Oc3cc(O)c4c(=O)cc(-c5ccc(O)c(O)c5)oc4c3)[C@H](O)[C@@H](O)[C@@H]2O)[C@H](O)[C@H](O)[C@H]1O	103% (inactive)
C=CC[n+]1c(/C=C/c2ccc(OC(C)=O)c(OC)c2)ccc2ccccc21	101% (inactive)
CN(C)c1ccc(/C=N/O)cc1	94.3% (inactive)
CC/C(=C\c1ccc(N(C)C)cc1)c1ccncc1	92.7% (inactive)
Nc1cc(Cc2ccccc2)ccc1O	95.1% (inactive)
N#Cc1ccc(OCC(=O)Nc2ccc(N3CCCC3)cc2)cc1	94.7% (inactive)
O=C(Nc1ccc(N2CCCCC2)cc1)c1ccccc1	84.1% (inactive)
COc1cc(N=Nc2ccc(C(=O)N(C)C)cc2)c(C)cc1N	88.4% (inactive)
N#CC1(Nc2ccc3c4c(cccc24)CC3)CCCCC1	104% (inactive)
Cc1cnc(NC(=O)C(C)N2CCN(C)CC2)s1 (configuration not stated)	100% (inactive)
O=C(Nc1ccccc1Cl)Oc1ccc(-c2ccccc2)cc1	88.8% (inactive)
Cc1cc(NC(=O)CN2CCC(C)CC2)no1	101% (inactive)
COc1ccccc1NS(=O)(=O)c1ccc(C)c(C(=O)N2CCN(c3ccc(O)cc3)CC2)c1	104% (inactive)
Cc1ccc(C2C=NN(c3ccccc3)C2=O)cc1 (configuration not stated)	93.7% (inactive)

SMILES	viability
C=CCn1c(=O)/c(=C/c2ccc(O)cc2)s/c1=C(/C#N)c1nnc2n1CCCCC2	96% (inactive)
COc1ccc(NC2CCCN(C(=O)CCc3scnc3C)C2)cc1 (configuration not stated)	99.4% (inactive)
COc1cc(N)c2ncccc2c1OC	97.3% (inactive)
COc1cc(N)c2ncccc2c1SC	92.9% (inactive)
COc1ccccc1N1CCN(/N=C/c2ccc(O)cc2O)CC1	102% (inactive)
COc1ccc(Br)cc1CNc1ccc(O)cc1	104% (inactive)
COc1ccc(CNCc2cccc(OC)c2OC)cc1Br	96% (inactive)
COc1ccc(Br)cc1CN(C)CC(=O)NCCc1ccccc1	93.4% (inactive)
COc1ccc(CN2CCN(Cc3ccc(Br)cc3)CC2)c(OC)c1OC	85% (inactive)
Oc1ccc(/C=N/NC(=S)NCc2ccco2)cc1	93.7% (inactive)
CCN(CC)c1ccc(/C=N/N2CCOCC2)cc1	100% (inactive)
CCNc1nc(NCC)nc(N/N=C/c2ccc(O)c(O)c2)n1	95.7% (inactive)
COc1ccc(NC(=O)NS(=O)(=O)c2ccc(C)cc2)cc1OC	86.5% (inactive)
CCc1nnc(N/N=C/c2cc(Br)c(O)cc2O)n1N	92.8% (inactive)
COc1cc(/C=C/C(=O)OCC(=O)NCc2ccc(F)cc2)ccc1O	109% (inactive)
CCN(CC)c1ccc(Nc2nc(-c3cccnc3)cs2)cc1	101% (inactive)
CCN(CC)c1ccc(NC(=O)c2ccc(Br)o2)cc1	93% (inactive)
COc1ccc(N2CCC(CNC(=O)Nc3ccc(C)c(C)c3)C2)cc1 (configuration not stated)	96.6% (inactive)
COc1cc(C(=O)N/N=C/c2ccc(OC)c(CN3CCN(c4ccc(F)cc4)CC3)c2)ccc1O	101% (inactive)
CC1=CC(c2ccccc2)NC(=S)N1 (configuration not stated)	98.5% (inactive)
COc1cc2c(cc1N)-c1ccc(N)cc1C2	83.6% (inactive)
COc1ccc(NC(=O)C(C)N2CCN(C)CC2)cc1 (configuration not stated)	102% (inactive)

SMILES	viability
COc1ccc(NC2CCCN(C(=O)c3csc(C(C)C)n3)C2)cc1 (configuration not stated)	106% (inactive)
CCOc1cc(/C=N/NC(=O)c2ccc(=O)n(C)c2)ccc1O	103% (inactive)
Cc1nonc1C(=O)N/N=C/c1ccc(O)cc1	87.1% (inactive)
COc1cc(/C=N/NC(=O)c2nonc2C)ccc1O	93.3% (inactive)
O=C(CNC(=O)c1ccncc1)N/N=C/c1ccc(O)cc1O	88% (inactive)
COc1cc(/C=N/NC(=O)C2=NNC(=O)C2C)ccc1O (configuration not stated)	101% (inactive)
COc1cc(/C=N/NC(=O)Cc2nnc(NC(=O)c3ccccc3)s2)ccc1O	97.2% (inactive)
CC(=O)Nc1ccc(S(=O)(=O)Nc2ccc(Nc3ccccc3)cc2)cc1	106% (inactive)
CCn1c(C)nc2cc(C(=O)N/N=C/c3ccc(O)cc3)ccc21	113% (inactive)
Cc1nn2cc(-c3ccc(N)cc3)nc2s1	101% (inactive)
COc1cc(/C(C)=N/NC(=O)Cc2c(C)[nH][nH]c2=O)ccc1O	99.8% (inactive)
C=CCn1c(CNc2ccc(C)cc2)nnc1SCC(=O)N/N=C/c1ccc(O)cc1O	89.8% (inactive)
CC(C)Cn1c(-c2ccc(Br)o2)n[nH]c1=S	97.4% (inactive)
CCN(CC)CCNCC(=O)Nc1ccc(Oc2ccccc2)cc1	97.4% (inactive)
CCC(=O)c1ccccc1OCCN1CCN(CC)CC1	89.8% (inactive)
CN(C)c1ccc(Cc2ccc(N(C)C)cc2)cc1	95.3% (inactive)
O=C1c2c([N+](=O)[O-])cc([N+](=O)[O-])cc2S(=O)N1Cc1ccccc1 (configuration not stated)	106% (inactive)
COc1cc(/C=C/C(=O)OCC(=O)Nc2cccc(F)c2)ccc1O	94.6% (inactive)
O=[S@]1Oc2ccccc2-c2ccccc21	107% (inactive)
